Results as given in ChEMBL document CHEMBL1961873, “Compounds: GSK PKIS; Assays: Nanosyn kinase panel” (2012).

Key:
[1] = target: Sphingosine kinase 1 (Homo sapiens) (UniProt Q9NYA1); conditions: at 1 µM;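 note: mean SPHK1 inhibition value reported from the GSK PKIS kinase panel screen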
[2] = target: T1, Sphingosine kinase 2 (Homo sapiens) (UniProt Q9NRA0); conditions: at 0.1 µM
T1 sequence (whole entry): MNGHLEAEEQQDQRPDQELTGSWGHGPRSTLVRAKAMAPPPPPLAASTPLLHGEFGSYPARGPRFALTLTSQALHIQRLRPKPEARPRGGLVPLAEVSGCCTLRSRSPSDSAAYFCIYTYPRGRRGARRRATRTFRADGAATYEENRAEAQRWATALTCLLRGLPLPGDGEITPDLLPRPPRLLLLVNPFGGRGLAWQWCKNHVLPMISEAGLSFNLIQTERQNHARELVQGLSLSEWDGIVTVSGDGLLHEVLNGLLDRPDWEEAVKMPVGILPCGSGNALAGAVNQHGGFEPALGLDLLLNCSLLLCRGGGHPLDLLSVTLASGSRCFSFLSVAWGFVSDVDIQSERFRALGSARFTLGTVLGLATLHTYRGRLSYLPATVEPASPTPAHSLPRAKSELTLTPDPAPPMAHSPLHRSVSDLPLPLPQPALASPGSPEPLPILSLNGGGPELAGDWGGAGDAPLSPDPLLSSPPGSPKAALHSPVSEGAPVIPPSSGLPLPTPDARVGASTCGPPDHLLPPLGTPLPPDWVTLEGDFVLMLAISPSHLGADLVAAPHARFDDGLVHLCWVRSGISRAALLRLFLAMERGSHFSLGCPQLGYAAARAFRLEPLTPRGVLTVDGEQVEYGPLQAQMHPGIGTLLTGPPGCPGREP

[3] = target: T1, Sphingosine kinase 2 (Homo sapiens); conditions: at 1 µM
[4] = target: Casein kinase II subunit alpha (Homo sapiens) (UniProt P68400); conditions: at 0.1 µM
[5] = target: Casein kinase II subunit alpha (Homo sapiens) (UniProt P68400); conditions: at 1 µM
[6] = target: T2, Inhibitor of nuclear factor kappa-B kinase subunit alpha (Homo sapiens) (UniProt O15111); conditions: at 0.1 µM
T2 sequence (whole entry): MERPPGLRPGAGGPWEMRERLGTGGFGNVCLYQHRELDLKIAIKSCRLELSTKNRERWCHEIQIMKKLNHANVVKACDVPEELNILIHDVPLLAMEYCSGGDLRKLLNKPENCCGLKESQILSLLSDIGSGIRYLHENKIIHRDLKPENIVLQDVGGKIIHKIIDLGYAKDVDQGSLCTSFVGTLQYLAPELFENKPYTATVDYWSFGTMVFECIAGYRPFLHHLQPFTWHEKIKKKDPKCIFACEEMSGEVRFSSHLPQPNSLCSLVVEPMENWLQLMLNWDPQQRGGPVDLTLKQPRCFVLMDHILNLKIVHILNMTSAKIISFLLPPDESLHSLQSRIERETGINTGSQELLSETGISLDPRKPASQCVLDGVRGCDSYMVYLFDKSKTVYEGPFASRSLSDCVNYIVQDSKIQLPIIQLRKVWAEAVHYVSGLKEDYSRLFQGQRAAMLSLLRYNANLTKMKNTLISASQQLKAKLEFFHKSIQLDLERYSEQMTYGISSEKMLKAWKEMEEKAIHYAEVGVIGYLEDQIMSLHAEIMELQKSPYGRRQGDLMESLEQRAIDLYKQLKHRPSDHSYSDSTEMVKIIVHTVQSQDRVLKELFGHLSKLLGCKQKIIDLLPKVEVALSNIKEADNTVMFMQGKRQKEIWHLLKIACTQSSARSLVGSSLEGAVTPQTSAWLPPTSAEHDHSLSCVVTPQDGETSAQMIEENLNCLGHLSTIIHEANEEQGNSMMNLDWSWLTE

[7] = target: T2, Inhibitor of nuclear factor kappa-B kinase subunit alpha (Homo sapiens); conditions: at 1 µM
[8] = target: T3, Inhibitor of nuclear factor kappa-B kinase subunit beta (Homo sapiens) (UniProt O14920); conditions: at 0.1 µM
T3 sequence (whole entry): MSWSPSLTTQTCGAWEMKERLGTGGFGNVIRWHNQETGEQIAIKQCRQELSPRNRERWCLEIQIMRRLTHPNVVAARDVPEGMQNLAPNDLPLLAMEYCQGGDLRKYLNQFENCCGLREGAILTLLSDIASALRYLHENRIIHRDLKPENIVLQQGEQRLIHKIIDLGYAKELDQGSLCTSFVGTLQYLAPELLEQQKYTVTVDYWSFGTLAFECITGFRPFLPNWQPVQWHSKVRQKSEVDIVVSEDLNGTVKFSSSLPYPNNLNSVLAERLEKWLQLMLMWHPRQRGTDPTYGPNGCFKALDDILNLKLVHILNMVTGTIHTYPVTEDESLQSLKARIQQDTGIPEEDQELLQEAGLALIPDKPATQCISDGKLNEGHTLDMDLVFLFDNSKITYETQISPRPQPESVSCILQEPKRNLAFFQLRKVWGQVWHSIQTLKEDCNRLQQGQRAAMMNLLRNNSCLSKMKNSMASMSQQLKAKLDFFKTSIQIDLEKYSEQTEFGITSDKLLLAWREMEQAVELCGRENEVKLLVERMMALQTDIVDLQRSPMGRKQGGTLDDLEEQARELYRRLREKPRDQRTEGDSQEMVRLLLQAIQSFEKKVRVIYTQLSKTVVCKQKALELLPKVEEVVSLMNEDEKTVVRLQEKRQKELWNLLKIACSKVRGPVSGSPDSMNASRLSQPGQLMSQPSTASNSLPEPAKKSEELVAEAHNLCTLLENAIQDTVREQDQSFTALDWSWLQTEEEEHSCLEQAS

[9] = target: T3, Inhibitor of nuclear factor kappa-B kinase subunit beta (Homo sapiens); conditions: at 1 µM
[10] = target: T4, Inhibitor of nuclear factor kappa-B kinase subunit epsilon (Homo sapiens) (UniProt Q14164); conditions: at 0.1 µM
T4 sequence (whole entry): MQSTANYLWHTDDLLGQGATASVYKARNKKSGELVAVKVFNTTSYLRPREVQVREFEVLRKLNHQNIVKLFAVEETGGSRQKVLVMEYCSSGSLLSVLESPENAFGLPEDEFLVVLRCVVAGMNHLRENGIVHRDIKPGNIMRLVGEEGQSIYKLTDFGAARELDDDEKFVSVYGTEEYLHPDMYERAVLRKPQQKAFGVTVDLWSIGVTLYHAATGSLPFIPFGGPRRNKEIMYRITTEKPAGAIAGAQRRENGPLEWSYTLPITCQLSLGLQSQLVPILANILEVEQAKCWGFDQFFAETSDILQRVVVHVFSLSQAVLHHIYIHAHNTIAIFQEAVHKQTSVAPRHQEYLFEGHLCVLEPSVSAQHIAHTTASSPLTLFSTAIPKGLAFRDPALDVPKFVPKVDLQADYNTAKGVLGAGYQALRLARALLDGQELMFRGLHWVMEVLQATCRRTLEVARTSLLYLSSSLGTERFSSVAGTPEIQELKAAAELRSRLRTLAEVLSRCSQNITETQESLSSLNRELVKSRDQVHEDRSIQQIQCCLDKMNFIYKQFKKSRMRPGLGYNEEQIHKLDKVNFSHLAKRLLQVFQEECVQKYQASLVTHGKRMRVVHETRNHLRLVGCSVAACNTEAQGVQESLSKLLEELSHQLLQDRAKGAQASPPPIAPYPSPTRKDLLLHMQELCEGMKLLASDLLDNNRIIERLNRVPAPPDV

[11] = target: T4, Inhibitor of nuclear factor kappa-B kinase subunit epsilon (Homo sapiens); conditions: at 1 µM
[12] = target: T5, Serine/threonine-protein kinase Nek1 (Homo sapiens) (UniProt Q96PY6); conditions: at 0.1 µM
T5 sequence (whole entry): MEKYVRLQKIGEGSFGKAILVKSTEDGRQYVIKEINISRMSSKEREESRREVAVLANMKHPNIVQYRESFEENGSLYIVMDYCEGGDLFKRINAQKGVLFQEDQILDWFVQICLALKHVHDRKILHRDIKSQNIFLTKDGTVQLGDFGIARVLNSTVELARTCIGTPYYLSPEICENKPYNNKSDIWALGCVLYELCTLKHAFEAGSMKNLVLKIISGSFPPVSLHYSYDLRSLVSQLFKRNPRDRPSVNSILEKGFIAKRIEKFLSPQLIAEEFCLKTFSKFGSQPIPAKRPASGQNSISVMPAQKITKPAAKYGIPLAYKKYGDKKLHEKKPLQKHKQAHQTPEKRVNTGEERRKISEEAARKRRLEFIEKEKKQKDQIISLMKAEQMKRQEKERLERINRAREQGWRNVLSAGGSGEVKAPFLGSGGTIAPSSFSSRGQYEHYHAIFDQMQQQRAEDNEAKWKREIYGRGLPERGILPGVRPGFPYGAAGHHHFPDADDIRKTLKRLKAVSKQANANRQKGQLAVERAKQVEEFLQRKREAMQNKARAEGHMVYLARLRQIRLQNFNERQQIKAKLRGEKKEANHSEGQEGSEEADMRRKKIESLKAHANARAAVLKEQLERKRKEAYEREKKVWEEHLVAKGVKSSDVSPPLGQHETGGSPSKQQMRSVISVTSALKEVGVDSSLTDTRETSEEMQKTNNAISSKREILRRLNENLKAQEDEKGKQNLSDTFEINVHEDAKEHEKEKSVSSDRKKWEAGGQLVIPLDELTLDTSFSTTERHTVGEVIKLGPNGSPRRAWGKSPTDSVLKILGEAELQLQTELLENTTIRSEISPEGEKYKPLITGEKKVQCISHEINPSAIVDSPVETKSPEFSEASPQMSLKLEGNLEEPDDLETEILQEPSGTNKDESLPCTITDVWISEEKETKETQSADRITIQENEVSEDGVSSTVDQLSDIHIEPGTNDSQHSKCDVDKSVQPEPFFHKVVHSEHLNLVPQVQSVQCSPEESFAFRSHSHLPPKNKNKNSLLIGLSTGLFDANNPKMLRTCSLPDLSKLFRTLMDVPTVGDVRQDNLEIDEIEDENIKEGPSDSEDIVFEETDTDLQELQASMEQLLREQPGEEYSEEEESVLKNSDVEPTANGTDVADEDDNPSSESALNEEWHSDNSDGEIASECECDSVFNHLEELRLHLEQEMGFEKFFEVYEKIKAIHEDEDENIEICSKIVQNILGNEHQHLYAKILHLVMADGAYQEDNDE

[13] = target: T5, Serine/threonine-protein kinase Nek1 (Homo sapiens); conditions: at 1 µM
[14] = target: T6, Serine/threonine-protein kinase Nek2 (Homo sapiens) (UniProt P51955); conditions: at 0.1 µM
T6 sequence (whole entry): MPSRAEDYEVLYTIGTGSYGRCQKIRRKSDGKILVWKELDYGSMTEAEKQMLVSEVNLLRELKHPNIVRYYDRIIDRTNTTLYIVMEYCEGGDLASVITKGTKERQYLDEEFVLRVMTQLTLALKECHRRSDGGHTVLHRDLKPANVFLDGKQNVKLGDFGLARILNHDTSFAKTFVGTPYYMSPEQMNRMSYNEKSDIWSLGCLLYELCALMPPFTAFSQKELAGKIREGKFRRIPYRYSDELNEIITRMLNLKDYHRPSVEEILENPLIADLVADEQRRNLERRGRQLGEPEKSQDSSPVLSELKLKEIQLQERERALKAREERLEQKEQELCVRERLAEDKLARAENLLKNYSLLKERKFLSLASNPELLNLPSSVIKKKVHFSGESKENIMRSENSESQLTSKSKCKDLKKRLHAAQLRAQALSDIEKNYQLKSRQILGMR

[15] = target: T6, Serine/threonine-protein kinase Nek2 (Homo sapiens); conditions: at 1 µM
[16] = target: Serine/threonine-protein kinase Nek6 (Homo sapiens) (UniProt Q9HC98); conditions: at 0.1 µM
[17] = target: Serine/threonine-protein kinase Nek6 (Homo sapiens) (UniProt Q9HC98); conditions: at 1 µM
[18] = target: Serine/threonine-protein kinase Nek7 (Homo sapiens) (UniProt Q8TDX7); conditions: at 0.1 µM
[19] = target: Serine/threonine-protein kinase Nek7 (Homo sapiens) (UniProt Q8TDX7); conditions: at 1 µM
[20] = target: T7, Serine/threonine-protein kinase Nek9 (Homo sapiens) (UniProt Q8TD19); conditions: at 0.1 µM;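 note: reported value is the mean percent inhibition of NEK9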
T7 sequence (whole entry): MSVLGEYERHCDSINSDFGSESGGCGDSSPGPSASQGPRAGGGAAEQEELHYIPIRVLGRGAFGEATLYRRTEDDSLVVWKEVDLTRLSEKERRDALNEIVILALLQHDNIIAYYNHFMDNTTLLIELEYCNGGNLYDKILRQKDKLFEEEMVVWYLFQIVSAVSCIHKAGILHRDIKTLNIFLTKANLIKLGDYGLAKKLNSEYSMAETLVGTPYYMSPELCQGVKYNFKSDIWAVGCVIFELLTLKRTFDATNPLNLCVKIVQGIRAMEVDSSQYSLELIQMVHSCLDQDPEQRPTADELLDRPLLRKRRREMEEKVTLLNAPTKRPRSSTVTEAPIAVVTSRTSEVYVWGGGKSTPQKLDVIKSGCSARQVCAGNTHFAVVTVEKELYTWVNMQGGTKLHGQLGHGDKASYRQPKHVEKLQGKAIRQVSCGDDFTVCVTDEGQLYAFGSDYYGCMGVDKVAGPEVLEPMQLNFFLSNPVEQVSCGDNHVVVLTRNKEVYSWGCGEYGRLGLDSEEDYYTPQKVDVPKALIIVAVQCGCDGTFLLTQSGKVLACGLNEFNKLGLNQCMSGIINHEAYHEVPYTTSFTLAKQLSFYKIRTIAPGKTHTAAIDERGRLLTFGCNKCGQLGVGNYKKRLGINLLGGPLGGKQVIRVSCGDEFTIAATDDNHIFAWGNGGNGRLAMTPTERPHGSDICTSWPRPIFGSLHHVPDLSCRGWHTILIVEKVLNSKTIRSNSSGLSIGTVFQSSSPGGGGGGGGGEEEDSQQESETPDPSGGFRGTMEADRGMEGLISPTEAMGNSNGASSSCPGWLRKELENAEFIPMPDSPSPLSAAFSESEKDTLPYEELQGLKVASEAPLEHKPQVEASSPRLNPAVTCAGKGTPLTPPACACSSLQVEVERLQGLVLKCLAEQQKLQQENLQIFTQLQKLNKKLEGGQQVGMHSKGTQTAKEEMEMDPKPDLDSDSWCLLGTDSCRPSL

Sequence of Serine/threonine-protein kinase Nek6 (Homo sapiens) (Q9HC98 whole entry): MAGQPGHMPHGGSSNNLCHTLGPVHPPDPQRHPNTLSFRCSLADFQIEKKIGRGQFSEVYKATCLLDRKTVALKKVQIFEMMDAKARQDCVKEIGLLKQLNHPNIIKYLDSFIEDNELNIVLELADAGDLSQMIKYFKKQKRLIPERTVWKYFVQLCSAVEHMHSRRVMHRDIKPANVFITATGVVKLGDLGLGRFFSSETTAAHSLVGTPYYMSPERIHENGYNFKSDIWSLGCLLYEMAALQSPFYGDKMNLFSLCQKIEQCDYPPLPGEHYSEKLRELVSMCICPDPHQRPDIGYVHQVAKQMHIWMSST
Sequence of Serine/threonine-protein kinase Nek7 (Homo sapiens) (Q8TDX7 whole entry, looked up): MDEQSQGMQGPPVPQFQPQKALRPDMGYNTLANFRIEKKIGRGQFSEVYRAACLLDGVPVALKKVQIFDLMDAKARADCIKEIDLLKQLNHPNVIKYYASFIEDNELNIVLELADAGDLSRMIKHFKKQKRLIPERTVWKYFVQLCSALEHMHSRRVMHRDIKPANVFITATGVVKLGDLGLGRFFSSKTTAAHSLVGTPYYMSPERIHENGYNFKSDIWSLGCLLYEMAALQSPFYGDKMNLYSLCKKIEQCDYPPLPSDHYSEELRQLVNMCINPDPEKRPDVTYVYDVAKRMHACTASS
Sequence of Casein kinase II subunit alpha (Homo sapiens) (P68400 whole entry, looked up): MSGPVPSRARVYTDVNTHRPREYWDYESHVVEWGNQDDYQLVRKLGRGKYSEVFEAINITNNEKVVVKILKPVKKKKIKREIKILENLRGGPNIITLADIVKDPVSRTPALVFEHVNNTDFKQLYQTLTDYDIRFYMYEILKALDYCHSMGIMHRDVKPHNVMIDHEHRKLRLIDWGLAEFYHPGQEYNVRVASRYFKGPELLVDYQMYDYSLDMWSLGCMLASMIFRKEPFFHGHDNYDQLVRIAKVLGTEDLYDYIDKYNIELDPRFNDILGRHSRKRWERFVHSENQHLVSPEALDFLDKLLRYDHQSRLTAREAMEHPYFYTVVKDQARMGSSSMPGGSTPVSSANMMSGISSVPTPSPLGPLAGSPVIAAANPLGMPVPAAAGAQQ
Sequence of Sphingosine kinase 1 (Homo sapiens) (Q9NYA1 whole entry): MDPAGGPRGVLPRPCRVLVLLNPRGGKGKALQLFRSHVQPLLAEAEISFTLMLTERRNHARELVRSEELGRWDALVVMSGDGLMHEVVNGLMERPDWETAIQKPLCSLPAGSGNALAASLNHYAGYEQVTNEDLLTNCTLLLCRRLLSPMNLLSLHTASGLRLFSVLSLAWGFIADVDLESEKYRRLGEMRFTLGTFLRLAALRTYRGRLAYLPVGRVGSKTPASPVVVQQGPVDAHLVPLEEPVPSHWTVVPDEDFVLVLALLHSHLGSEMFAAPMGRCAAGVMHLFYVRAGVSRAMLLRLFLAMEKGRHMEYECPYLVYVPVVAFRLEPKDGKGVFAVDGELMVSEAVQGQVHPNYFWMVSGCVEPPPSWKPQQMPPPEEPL

## Cn1c(-c2nonc2N)nc2cnccc21
[1]
  inhibition: 3.87%
[2]
  inhibition: 2.29%
[3]
  inhibition: 0.16%
[4]
  inhibition: 1.78%
[5]
  inhibition: -1.25%
[6]
  inhibition: 1.72%
[7]
  inhibition: 7.51%
[8]
  inhibition: 5.29%
[9]
  inhibition: 1.73%
[10]
  inhibition: 6.16%
[11]
  inhibition: 6.44%
[12]
  inhibition: 1.82%
[13]
  inhibition: 3.22%
[14]
  inhibition: 4.27%
[15]
  inhibition: 3.27%
[16]
  inhibition: 3.89%
[17]
  inhibition: -0.49%
[18]
  inhibition: 3.76%
[19]
  inhibition: 3.15%
[20]
  inhibition: 12.2%
